Experimental data taken from PubChem BioAssay (Tox21).
Where “and” joins values, the source holds several entries; their conditions need not be identical. Identical values can stand only once. Results filed as inconclusive are left out. Where a call stands in place of a potency, no number is given. Some structures have more than one record in an assay (separate samples or runs), and their calls can disagree. Calls of active or inactive are those of the source. Calls follow the shape of the dose curve; as a rule, active = well fitted cell-killing curve with a large enough effect in the repeat runs; inconclusive = weak or mixed curves, or effect the other way; inactive = no such curve, though single readings can be large or run the other way.

assay: qHTS assay to identify small molecule agonists of the farnesoid-X-receptor (FXR) signaling pathway - cell viability counter screen (AID 743218); conditions: FXR-bla HEK293T viability, CellTiter-Glo luminescence, 16 h; series mostly up to 62.6 µM; also: nearly all actives have a fitted effect of over 45% in size
Source text: U.S. Tox21 Program National Center for Advancing Translational Sciences [NCATS] NIH Chemical Genomics Center [NCGC] U.S. Environmental Protection Agency [EPA] National Institutes of Environmental Health Sciences [NIEHS] National Toxicology Program [NTP] U.S. Food and Drug Administration [FDA] Tox21 Assay Overview: The farnesoid-X-receptor (FXR), a nuclear hormone receptor, is highly expressed in liver, intestine, kidney and adrenal cortex. Natural ligands of FXR are the bile acids (Cholic acid, Chenodeoxy cholic acid etc). FXR is an important regulator of diverse metabolic pathways, including the bile acid homeostasis, lipid and glucose metabolisms. FXR regulates the expression of target genes by binding either as a monomer or as a heterodimer with the retinoid X receptor (RXR). Numerous studies have reported that FXR exerts protective function during cholestasis, diabetes, liver regeneration, and cancer. To identify compounds that activate FXR signaling, GeneBLAzer FXR-UAS-bla HEK 293T cell line (Invitrogen, Carlsbad, CA) containing a beta-lactamase reporter gene under the control of a UAS response element was used to screen the Tox21 10K compound library. The cytotoxicity of the Tox21 compound library against the FXR-bla cell line was tested in parallel by measuring the cell viability using CellTiter-Glo assay in the same wells.
Tox21 Assay Protocol Summary: FXR-bla cells were dispensed at 5000 cells/5uL/well in 1536-well black wall/clear bottom plates using a Multidrop Combi (Thermo Fisher Scientific, Waltham, MA) dispenser. After the assay plates were incubated at 37 C and 5% CO2 for 5 h, 23 nL of compounds dissolved in DMSO, positive controls or DMSO only was transferred to the assay plate by a Pintool station (Kalypsys, San Diego, CA). The assay plates were incubated at 37C for 16 h. After 1 uL of LiveBLAzerTM B/G FRET substrate was added using a Bioraptr Flying Reagent Dispenser (FRD) workstation (Beckman Coulter, Indianapolis, IN), the plates were incubated at room temperature for 2 h, and fluorescence intensity was measured by an Envision plate reader (PerkinElmer, Shelton, CT). For cell viability readout that measures cytotoxicity, 4uL/well of CellTiter-Glo reagent was added into the assay plates using a Bioraptr FRD. After 30 min incubation at room temperature, the luminescence intensity in the plates was measured using a ViewLux plate reader (PerkinElmer).
Potency is read from the fitted curve at half-maximal effect.

| SMILES | Potency |
| --- | --- |
| CCCCCCCCCCCCCCCCn1cc[n+](C)c1 | inactive and 44 µM (active) and 21.9 µM (active) |
| CCCCCCn1cc[n+](C)c1 | inactive |
| OCCOc1ccccc1 | inactive |
| CCCC[n+]1ccccc1 | inactive |
| CC(=O)O | inactive |
| CCC[N+]1(C)CCCC1 | inactive |
| COc1ccc(N)cc1 | inactive |
| Cc1cc(Cl)ccc1N | inactive |
| Nc1ccc(-c2ccc(N)cc2)cc1 | inactive |
| CN(C)[C@@H]1C(=O)C(C(N)=O)=C(O)[C@@]2(O)C(=O)C3=C(O)c4c(O)cccc4[C@@](C)(O)[C@H]3[C@H](O)[C@@H]12 | inactive |
| COc1ccccc1N | inactive |
| O=C(O)COc1ccc(Cl)cc1Cl | inactive |
| CCCCCCCCCCCCCC[P+](CCCCCC)(CCCCCC)CCCCCC | 13.9 µM (active) and 24.7 µM (active) and inactive |
| CCNc1nc(Cl)nc(NCC)n1 | inactive |
| Oc1ccccc1-c1ccccc1 | inactive |
| Nc1ccc(Cl)cc1 | inactive |
| Nc1ccccc1 | inactive |
| O=C(O)C(Cl)Cl | inactive |
| CC[N+]1(C)CCCC1 | inactive |
| CCn1cc[n+](C)c1C | inactive |

| SMILES | Potency |
| --- | --- |
| CCCCCCCCCCn1cc[n+](C)c1 | 55.5 µM (active) and inactive |
| CCCn1cc[n+](C)c1 | inactive |
| CC(Cl)(Cl)C(=O)O | inactive |
| O=C(O)c1ccccc1O | inactive |
| C=CCOC(Cn1ccnc1)c1ccc(Cl)cc1Cl (stereo not given) | inactive |
| CCC(=O)C(CC(C)N(C)C)(c1ccccc1)c1ccccc1 (stereo not given) | inactive |
| CCCCCCCCn1cc[n+](C)c1 | inactive |
| Nc1ccc(-c2ccc(N)c(Cl)c2)cc1Cl | inactive |
| CCCCCC[n+]1ccccc1 | inactive |
| CC(=O)[O][Hg][c]1ccccc1 | 968 nM (active) and 871 nM (active) and 2.11 µM (active) |
| C[N+](C)(C)Cc1ccccc1 | inactive |
| CCCCCCCCCCCC(=O)O | inactive |
| O=P1(N(CCCl)CCCl)NCCCO1 (stereo not given) | inactive |
| COCC(=O)N(c1c(C)cccc1C)C(C)C(=O)OC (stereo not given) | inactive |
| CCCC[N+]1(C)CCCCC1 | inactive |
| CC[N+](CC)(CC)CC | inactive |
| CCCC[n+]1ccccc1C | inactive |
| CNC | inactive |
| CCCCCCCCCCCCOS(=O)(=O)O | 49 µM (active) and 24.5 µM (active) and inactive |
| O=c1nc(O)n(Cl)c(=O)n1Cl | inactive |
